# Measurements taken from publication PMC4336329 (PLoS ONE, 2015).
# The campaign covered roughly 310,000 compounds. About 14,000 (4.5%) showed an effect of 50% or more. The effect is printed as a negative number. Only a selection was taken, and strong results are over-represented in it overall.
# Target: human ether-à-go-go-related gene (hERG) potassium channel (human, UniProt Q12809)
# Assay: primary screen, population patch clamp on CHO cells stably expressing hERG; higher = less effect of the substance
# 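Further: peak tail current of the secondary pulse compared with the same well before compound.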
# Chain of human ether-à-go-go-related gene (hERG) potassium channel (Q12809 whole entry, looked up): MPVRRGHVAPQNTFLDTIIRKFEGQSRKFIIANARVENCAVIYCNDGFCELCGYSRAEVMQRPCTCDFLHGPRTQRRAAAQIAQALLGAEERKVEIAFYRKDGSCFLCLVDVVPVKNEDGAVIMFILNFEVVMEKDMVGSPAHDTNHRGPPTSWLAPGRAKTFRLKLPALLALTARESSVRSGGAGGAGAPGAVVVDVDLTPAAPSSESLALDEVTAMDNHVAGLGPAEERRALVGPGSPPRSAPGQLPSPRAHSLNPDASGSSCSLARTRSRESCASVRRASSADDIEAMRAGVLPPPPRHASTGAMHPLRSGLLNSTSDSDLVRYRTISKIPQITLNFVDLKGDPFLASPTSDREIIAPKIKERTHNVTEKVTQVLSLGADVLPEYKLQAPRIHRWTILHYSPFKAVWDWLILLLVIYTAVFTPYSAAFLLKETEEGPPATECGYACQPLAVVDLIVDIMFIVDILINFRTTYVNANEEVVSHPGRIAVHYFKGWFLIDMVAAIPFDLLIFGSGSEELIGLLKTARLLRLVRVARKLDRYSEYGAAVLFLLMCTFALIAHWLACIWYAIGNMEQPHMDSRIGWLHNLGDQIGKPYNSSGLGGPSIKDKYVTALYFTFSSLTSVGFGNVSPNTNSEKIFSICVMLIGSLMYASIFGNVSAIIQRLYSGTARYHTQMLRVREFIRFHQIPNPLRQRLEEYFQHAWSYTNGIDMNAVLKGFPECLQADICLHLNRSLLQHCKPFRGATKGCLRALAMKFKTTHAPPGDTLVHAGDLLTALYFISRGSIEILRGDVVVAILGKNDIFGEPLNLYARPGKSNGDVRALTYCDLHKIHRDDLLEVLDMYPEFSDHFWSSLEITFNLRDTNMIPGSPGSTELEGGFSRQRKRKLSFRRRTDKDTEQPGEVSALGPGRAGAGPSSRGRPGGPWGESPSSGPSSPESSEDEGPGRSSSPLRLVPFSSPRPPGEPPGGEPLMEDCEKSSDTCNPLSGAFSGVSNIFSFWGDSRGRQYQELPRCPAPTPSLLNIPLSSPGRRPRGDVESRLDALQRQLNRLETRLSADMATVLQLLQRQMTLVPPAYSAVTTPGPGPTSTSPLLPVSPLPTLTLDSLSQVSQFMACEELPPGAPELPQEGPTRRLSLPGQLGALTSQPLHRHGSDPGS
row,SMILES,"hERG current change (%, negative = inhibition) at 10uM [%]"
1,Cc1ccc(C2(COC(=O)C(C)C)CO2)c(OC(=O)C(C)C)c1 (centres unmarked),2.15
2,Cc1cc(N2CCC(C)CC2)nc(-n2nc(C)cc2C)n1,-30.3
3,CCOc1ccc(N(C(=O)c2cnccn2)C(C(=O)NC2CCCCC2)c2ccc(O)cc2)cc1 (centres unmarked),10.4
4,COc1cccc(NC(=O)CCC(=O)Nc2cccc(OC)c2)c1,10.5
5,CC1(c2ccccc2)O[C@@H]2C[C@H]3[C@@H]4CCC5=CC(=O)C=C[C@]5(C)[C@@]4(F)[C@@H](O)C[C@]3(C)[C@]2(C(=O)CO)O1 (some centres unmarked),-78.6
6,CN(C)CCNc1c2c(nc3ccccc13)CCC2,-0.291
7,O=C(CCC(=O)N1CCOc2ccccc21)N1CCOCC1,-5.85
8,Cl.O=C(c1ccco1)N(CCCN1CCOCC1)c1nc(-c2ccc(F)cc2)cs1,-29.4
9,COc1cccc(CNC(=O)c2ccccc2SCC(=O)N2CCCC2)c1,-22.7
10,CC(C)CC(=O)N(c1ccc(F)cc1)C1C=CS(=O)(=O)C1 (centres unmarked),14.4
11,CCN1CCCC1CNC1=NCCCCC1 (centres unmarked),7.64
12,O=C(CNC(=O)c1cccs1)Nc1ccncc1,8.67
13,COc1ccc(C2/C(=C(/O)c3ccc(Br)cc3)C(=O)C(=O)N2C)cc1 (centres unmarked),-12.7
14,Cc1ccc(C(=O)N/C(=C\c2ccc(-c3ccccc3[N+](=O)[O-])o2)C(=O)NCCN(C)C)cc1,-55.4
15,COCCn1nnnc1C(c1cccs1)N1CCCC(C)C1.Cl (centres unmarked),17.9
16,Cc1oc(-c2ccc(Cl)cc2)nc1CS(=O)CC(=O)NCCN1CCCCCC1 (centres unmarked),-39.4
17,O=C(CCN1CCN(c2ccccc2)CC1)Nc1nccs1,-9.77
18,CCOC(=O)CSc1nc2c(c(=O)[nH]c(=O)n2C)n1CCc1ccccc1,-1.16
19,Cc1ccc(-c2nc(-c3ccccn3)sc2CC(=O)O)cc1,2.76
20,Cc1cc(=O)n2nc(N3CCCC(C(=O)NC4CCCCC4C)C3)sc2n1 (centres unmarked),9.32
21,CN(C)CCN(C(=O)CCc1ccccc1)c1nc2c(F)cc(F)cc2s1.Cl,-33.4
22,OC1(c2cccc(C(F)(F)F)c2)CCN(Cc2nc(-c3cnccn3)no2)CC1,-0.399
23,Cc1ccc(C)c(CN2CCC(CNC(=O)Nc3cccc(Cl)c3C)CC2)c1,-43.1
24,COc1cccc(N(CC(=O)NCCN2CCOCC2)S(=O)(=O)c2ccccc2)c1,-4.96
25,CCOc1cc(C)nc(N2CCN(C3CCCCC3)CC2)n1,-67.5
26,C/C(=N\NC(=O)COc1ccc(C)cc1C(C)C)c1ccc(-n2ccnc2)cc1,-33.4
27,CC(C)(C)NC(=O)COC(=O)c1ccc(Cl)cc1O,18.8

row,SMILES,"hERG current change (%, negative = inhibition) at 10uM [%]"
1,Cc1nnc(Nc2ccc(Cl)cc2)n(N)c1=O,8.16
2,O=C(OCC(=O)N1CCOCC1)c1ccc(N2CCOCC2)c([N+](=O)[O-])c1,19.9
3,COc1c(C)cc(C(=O)C2CCCN(C(=O)c3cc(C)nc(C)n3)C2)cc1C (centres unmarked),7.89
4,Cn1c(=O)c2c(ncn2CC(=O)N2CCN(c3ccc(F)cc3)CC2)n(C)c1=O,-23.4
5,CC(=O)C(C)Oc1ccc2c3c(c(=O)oc2c1)CCCCC3 (centres unmarked),2.1
6,CC(C)[C@@H](C(=O)NC1CCCC1)N1C(=O)N2CCc3c([nH]c4ccccc34)[C@@]2(C)C1=O,-12.4
7,Cc1ccccc1C(OCCN(C(C)C)C(C)C)c1ccccc1.O=C(O)/C=C\C(=O)O (centres unmarked),-68.3
8,CCN(CC)CC(=O)NN=C(c1ccccc1)c1ccccc1,-77.6
9,Cl.OC(CNCc1ccccc1)COCc1ccc(Cl)cc1 (centres unmarked),-50.3
10,COc1ccc(-c2nc(CN3CCCCC3c3nccn3C)c(C)o2)c(C)c1C (centres unmarked),-64.9
11,Cn1c(=O)c(C(=O)COC(=O)c2cc(-c3ccco3)nc3ccccc23)c(N)n(Cc2ccccc2)c1=O,-12.2
12,S=c1[nH]nc(-c2cccs2)n1Cc1ccccc1,9
13,CCCn1c(C)cc(/C=C(\C#N)C(=O)O)c1C,10.4
14,COCCN(CCOC)S(=O)(=O)c1ccc(C(=O)Nc2ccncc2)cc1,-11.6
15,O=C(Nc1ccc(N2CCOCC2)c(Cl)c1)c1cc2ccccc2o1,-36.1
16,COc1ccc(NS(=O)(=O)c2ccc(N3CCCC3)c(NC(=S)Nc3cccc(S(=O)(=O)N(C)C)c3)c2)cc1,18.1
17,CCN(CC1CCCN(CCc2cccc(OC)c2)C1)C(=O)c1ccc(COC)o1 (centres unmarked),-71
18,CC12CN3CC(C)(CN(C1)C31CCOCC1)C2=O,11.4
19,COC(=O)/C=C1\SC(=Nc2ccccc2)NC1=O,9.64
20,Cn1c(=O)c(=O)n(C)c2cc(N3CCCC3)c(NS(=O)(=O)c3ccc(Cl)cc3)cc21,-44.3
21,COc1cc(C(=O)N2CCN(C/C=C/c3ccccc3)CC2)cc(OC)c1OC,-35
22,O=C(NN=C1CCCC1)c1cccc(O)c1,8.96
23,CC(NC(=O)c1ccc(N(C)C)c([N+](=O)[O-])c1)c1ccc(-n2ccnc2)cc1 (centres unmarked),-62.9
24,CCOC(=O)C1(CCOc2ccccc2)CCN(Cc2ccc(O)cc2)CC1,-85.1
25,CCC(=O)Oc1ccc2c(c1)OC1(OC(C)=O)OC(C)CC1=C2C (centres unmarked),-5.19
26,Cc1cccc(NC(=O)CN2C(=O)CSC2=O)c1,14.5
